# Test results reported in PubChem BioAssay (Tox21).
# Values joined by “and” are separate entries in the source; they are usually repeats but may differ in a detail not shown here. Equal values may be shown once. Records with an inconclusive call do not appear. A call without a number means that no potency is given here. A structure can be active in one record and inactive in another. Active and inactive are the calls of the source. The call rests on the fitted dose curve; in most records, active means well fitted cell-killing curve with a large enough effect in the repeat runs; inconclusive means weak or mixed curves, or effect the other way; inactive means flat fitted curve, though single readings scatter.
# Assay: qHTS RealTime-Glo MT Cell Viability Assay in HepG2 cells - 40 hour (AID 1224870); further: nearly all actives have a fitted effect of over 50% in size
# Details: RealTime-Glo luminescence; series mostly up to 76.8 µM
# From the text: National Center for Advancing Translational Sciences [NCATS]
# NIH Chemical Genomics Center [NCGC]
# U.S. Environmental Protection Agency [EPA]
# National Institutes of Environmental Health Sciences [NIEHS]
# National Toxicology Program [NTP]
# U.S. Food and Drug Administration [FDA]
# Measure of cell viability is critical in the cell-base assay. Analysis of cell viability is necessary for the characterization of cell responses to cytotoxic drugs and environmental stress. A RealTime-Glo MT Cell Viability Assay to monitor cell viability in real time of continues cell culture during 40 hours of compound treatment was used to screen Tox21 10K library compounds in HepG2 cells. The RealTime-Glo MT Cell Viability Assay is a nonlytic, homogeneous, bioluminescent method to measure cell viability in real time using a simple, plate-based method. The assay involves adding NanoLuc luciferase and a cell-permeant prosubstrate to cells in culture. Viable cells reduce the proprietary prosubstrate to generate a substrate for NanoLuc luciferase. This substrate diffuses from cells into the surrounding culture medium, where it is rapidly used by the NanoLuc Enzyme to produce a luminescent signal. The signal correlates with the number of viable cells, making the assay well suited for cytotoxicity studies.
# Tox21 Assay Protocol Summary:
# The mixture of HepG2 cell suspension and reagents were dispensed at 600cells/6 ul/well in 1536-well tissue culture treated black solid bottom plates using a Multidrop dispenser. After the assay plates were incubated at a 37 C/5% CO2 incubator for 5 hours, 23 nL of compounds dissolved in DMSO, positive and negative controls was transferred to the assay plate by a pintool work station. The plates were incubated at 37 C for 40 hours. The luminescence intensity were measured at 0h, 8h, 16h, 24h, 32h and 40h time points using ViewLux plate reader during compound treatment.
# Potency means the concentration at half of the fitted maximal effect.
row,Compound,Potency
1,S=C(NC1CCCCC1)NC1CCCCC1,inactive
2,Oc1ccc(O)cc1,inactive
3,COc1ccc(OC)c(C(O)CNC(=O)CN)c1 (stereo not given),inactive
4,CC(C)=CCC/C(C)=C\CO,inactive
5,Clc1nc(Cl)c(Cl)c(Cl)c1Cl,inactive
6,CC(=O)CC/C=C(\C)CCC=C(C)C,inactive
7,COc1ccccc1/C=C/C=O,inactive
8,O=C(COc1ccc(Cl)cc1)N1CCN(Cc2ccc3c(c2)OCO3)CC1,inactive
9,CCC(C)OC(=O)c1ccc(O)cc1 (stereo not given),inactive
10,OC1CCCCCCCCCCC1,inactive
11,O=CCCCC=O,inactive
12,CCCCc1oc2ccccc2c1C(=O)c1cc(I)c(OCCN(CC)CC)c(I)c1,39.2 µM (active)
13,Nc1ncn([C@@H]2O[C@H](CO)[C@@H](O)[C@H]2O)c(=O)n1,inactive
14,c1ccc2c(c1)c1cccc3ccc4cccc2c4c31,inactive
15,C/C=C/C(=O)O,inactive
16,CNCCCC12CCC(c3ccccc31)c1ccccc12,38.9 µM (active) and 26.8 µM (active)
17,CN(C)CCN(Cc1cccs1)c1ccccn1,inactive
18,O=C1OC2(c3cc(Br)c(O)c(Br)c3Oc3c2cc(Br)c(O)c3Br)c2c(Cl)c(Cl)c(Cl)c(Cl)c21,inactive
19,CC(C)OB(OC(C)C)OC(C)C,inactive
20,C=C(C)C1CC=C(C)CC1 (stereo not given),inactive

row,Compound,Potency
1,Nc1ncnc2nc[nH]c12,inactive
2,CN(C)CCC=C1c2ccccc2CCc2ccccc21,inactive and 54.9 µM (active)
3,c1cc(N(CC2CO2)CC2CO2)ccc1OCC1CO1 (stereo not given),inactive
4,Cc1cccc(N(C)C(=S)Oc2ccc3ccccc3c2)c1,inactive
5,Cc1cc2nc3c(=O)[nH]c(=O)nc-3n(C[C@H](O)[C@H](O)[C@H](O)CO)c2cc1C,inactive
6,COc1cccc2c1C(=O)c1c(O)c3c(c(O)c1C2=O)C[C@@](O)(C(=O)CO)C[C@@H]3O[C@H]1C[C@H](N)[C@H](O)[C@H](C)O1,0.952 µM (active)
7,Nc1ccc(Nc2ccccc2)cc1,inactive
8,CCOC(=O)C(C#N)=C(c1ccccc1)c1ccccc1,inactive
9,CCCCC(CC)COP(=O)(OCC(CC)CCCC)OCC(CC)CCCC (stereo not given),inactive
10,O=C(/C=C/C=C/c1ccc2c(c1)OCO2)N1CCCCC1,inactive
11,CCC(C)c1ccccc1O (stereo not given),inactive
12,CCCc1c(OCCCCc2nn[nH]n2)ccc(C(C)=O)c1O,inactive
13,C#C[C@]1(O)CC[C@H]2[C@@H]3CCc4cc(OC)ccc4[C@H]3CC[C@@]21C,inactive
14,Nc1ccc(Cl)cc1Cl,inactive
15,CCCCOCCOCCO,inactive
16,NNc1ccc(C(=O)O)cc1,inactive
17,O=C(c1ccccc1)c1ccc(O)cc1O,inactive
18,CC(C)OC=O,inactive
19,CCCCC(CC)COC(=O)c1ccc(N(C)C)cc1 (stereo not given),inactive
20,CCCC(=O)O,inactive
